Measured values reported in PubChem BioAssay AID602399 (Sanford-Burnham Center for Chemical Genomics, 2012).
About 2,800 (0.78%) of roughly 360,000 compounds were called active. The sample as a whole holds a higher share of actives than the screen did. Values without a mark were called inactive. Cut-off read from the data, not from the text of the source: active = inhibition above about 26%; inactive = the rest.

Each compound was assayed on Nicotinate-nucleotide adenylyltransferase NadD (Staphylococcus aureus N315) (assay: inhibitors of S. aureus NadD, primary screen, biochemical, colorimetric, uHTS (AID 602399)). Conditions: purified NadD enzyme, colorimetric absorbance read-out; at 20 µM; hits give high values.

| Structure (SMILES) | inhibition |
| --- | --- |
| CN1CCN(C(=O)/C(=C\c2ccc3c(c2)OCO3)NC(=O)c2cccs2)CC1 | -6.87% |
| COc1ccc(NS(=O)(=O)c2ccc(O)c(C(=O)OCC(=O)NC3CCCCC3)c2)cc1 | -4.71% |
| Cc1csc(NC(=O)CSc2ccc(-c3ccc(F)cc3)nn2)n1 | 0.514% |
| O=C(COC(=O)c1cc(=O)[nH]c2ccccc12)NCc1cccc(Cl)c1 | 0% |
| COc1ccc(NS(=O)(=O)c2ccc(NC(=O)C(C)(C(F)(F)F)C(F)(F)F)cc2)nn1 | 8.48% |
| COc1cc(C2CC(=O)N3CN(Cc4ccccc4)CSC3=C2C#N)ccc1OCc1ccccc1 (centres undefined) | 31.4% (active) |
| CCn1c(SCC(=O)Nc2ccc(C)cc2)nc2nc3c(cc2c1=O)CCCC3 | 8.14% |
| COc1cccc(/C=C/c2ccc3ccccc3n2)c1OC(C)=O | -5.51% |
| Cc1ccc(C2=NN(C(=O)COc3ncnc4ccccc34)C(c3ccco3)C2)cc1 (centres undefined) | 0.743% |
| Cn1c2ccccc2c(=O)c2c(=O)n(Cc3ccco3)c(COc3ccccc3)nc21 | 42.5% (active) |
| O=C(COC(=O)CCCNC(=O)c1ccc(Cl)cc1)Nc1cc(Cl)ccc1Cl | -4.1% |
| Oc1oc(-c2ccccc2Br)nc1/C=N/c1ccccn1 | -8.02% |
| COC(=O)c1ccc2nc(-c3cccc(Br)c3)c(Cc3ccc(OC)cc3C)n2c1 | 20.8% |
| Cc1ccc(-n2c(C)cc(/C=N/Nc3ccc([N+](=O)[O-])cn3)c2C)c(C)c1 | 44.4% (active) |
| COC(=O)c1ccc2nc(-c3ccc(C)cc3)c(Cc3ccc(OC)cc3C)n2c1 | 31.6% (active) |
| COc1cc(C2c3cc4c(cc3C(O)C3COC(=O)C23)OCO4)cc(OC)c1OC (centres undefined) | 0.207% |
| NC(CSC1(c2ccccc2)c2ccccc2-c2ccccc21)C(=O)O (centres undefined) | 27.6% |
| NS(=O)(=O)c1ccc(NS(=O)(=O)/C=C/c2ccccc2)cc1 | -1.06% |
| CCCCNS(=O)(=O)c1ccc(S(=O)(=O)n2cnc3ccccc32)cc1 | 0.725% |
| O=C(Nc1ccc(C(=O)O)cc1)/C(=C\c1ccccc1)NC(=O)c1ccc(Br)cc1 | -2.9% |
| Cc1ccc(C(=O)N2CCCC(c3ccccc3)=N2)cc1 | -4.43% |
| COCCNC(=O)/C(C#N)=C/c1cccc(OCc2ccccc2)c1 | -8.65% |
| Fc1ccc2c(c1)C(c1cccnc1)=NNC(c1cccs1)=N2 | -1.68% |

| Structure (SMILES) | inhibition |
| --- | --- |
| COC(C[C@@H]1O[C@@H]1C(=O)[C@@H](C)OCc1ccccc1)OC | -1.07% |
| NS(=O)(=O)c1ccc(NC(=O)COC(=O)CCc2c[nH]c3ccccc23)cc1 | -1.06% |
| O=C(CSc1nc2ccccc2c(=O)[nH]1)Nc1nc(-c2ccc(Br)cc2)cs1 | 42.3% (active) |
| O=C1NC[C@H](Cc2ccc(O)cc2)N(C[C@@H]2CCCN2C[C@H](Cc2ccccc2)N2C[C@H](Cc3ccccc3)N(CC3CCCCC3)C(=O)C2=O)C1=O | 38.8% (active) |
| Cn1c2c(c(=O)n(C)c1=O)[C@@H]1c3c(ccc4ccccc34)OC[C@@H]1CO2 | 1.89% |
| O=C1Nc2cc(Cl)c(Cl)cc2N(O)N1c1cc(Cl)cc(Cl)c1 | -1.38% |
| Cn1ncc([N+](=O)[O-])c1C(=O)Nc1cc(Cl)ccc1Cl | -3.19% |
| CCN(CC)c1ccc(C(=O)NNC(=O)CCc2nc3ccccc3c(=O)[nH]2)cc1 | -1.03% |
| CC(=O)Nc1ccc(S(=O)(=O)N2CCC(C(=O)NC3CC3)CC2)cc1 | 3.08% |
| Cc1noc(C)c1S(=O)(=O)N(C)C[C@H]1Oc2ccc(NC(=O)C3CC3)cc2C(=O)N([C@H](C)CO)C[C@@H]1C | 4.79% |
| O=C(COc1ccc([N+](=O)[O-])cc1)Nc1ccc(N2CCCC2)cc1 | 42.4% (active) |
| Clc1cccc(N=C2NN=C(c3ccc4c(c3)OCCO4)CS2)c1 | 31% (active) |
| O=[N+]([O-])c1cc(S(=O)(=O)Nc2cccc(Cl)c2)ccc1N=Nc1c(O)[nH]c2ccccc12 | 61% (active) |
| CNC[C@H]1Oc2c(NC(=O)C3CCCCC3)cccc2C(=O)N([C@H](C)CO)C[C@@H]1C | 0.223% |
| COC(C(=O)Nc1ccc(S(=O)(=O)Nc2ccc(C)c(C)c2)cc1)c1ccccc1 (centres undefined) | -2.66% |
| CC(C)[C@@H]1NC(=O)c2cc([N+](=O)[O-])cc(I)c2NCCC[C@@H](C(=O)NC(CC(=O)O)C(N)=O)NC(=O)[C@H](CO)NC1=O (some centres undefined) | -2.22% |
| CN(C)C(=O)Cn1c(=O)n(S(=O)(=O)c2ccccc2)c2ccccc21 | -0.572% |
| O=C(O)CCC(=O)NCc1ccc(C(=O)O)cc1 | -1.86% |
| Cc1ccc(C(=O)NNC(=O)CSc2nnc3ccccn23)cc1 | -1.33% |
| COC(=O)c1ccc(COC(=O)c2cnccn2)cc1 | -0.176% |
| CC(C)(C)C(=O)c1cnc(Nc2ccccc2)s1 | -4.48% |
| O=Nc1c(O)cc(O)c2ccccc12 | -0.774% |
| COc1ccc(NC(=O)N(C)C[C@@H]2OCc3cn(nn3)CCCC(=O)N([C@H](C)CO)C[C@H]2C)c(OC)c1 | -0.14% |

| Structure (SMILES) | inhibition |
| --- | --- |
| O=c1[nH]c(CSc2ncc(-c3ccc(F)cc3)n2Cc2ccco2)nc2ccccc12 | 1.31% |
| CCCCN(C=O)c1c(CC)nc2c(OCc3ccccc3C(=O)OC)cccn12 | 3.2% |
| COc1ccc(NC(=O)COc2ccc(C(=O)OCC(=O)N(C)C3CCS(=O)(=O)C3)cc2OC)cc1 (centres undefined) | -2.63% |
| CCCCCCC(=O)Nc1nc(C)c(-c2csc(Nc3cc(Cl)ccc3OC)n2)s1 | 33% (active) |
| Cc1c(CCC(=O)N[C@@H](CC(C)C)C(=O)O)c(=O)oc2c(C)c3oc4c(c3cc12)CCCC4 | -0.714% |
| O=S(=O)(NN=C1CCCCCCC1)c1ccc(Br)cc1 | -0.0867% |
| COc1ccccc1C(=O)N/C(=C/c1ccco1)C(=O)Nc1ccc(C(=O)O)cc1 | 1.58% |
| COC(=O)CC(CC(=O)OC)n1cccc1 | -1.87% |
| FC(F)(F)c1ccnc(Oc2ccc(C3=NCCS3)cc2)c1 | -2.78% |
| CCC1CCc2c(sc(NC(C)=O)c2C#N)C1 (centres undefined) | 1.07% |
| Cc1ccc(C(=O)COC(=O)CCN2C(=O)C3C4CCC(C4)C3C2=O)cc1C (centres undefined) | 4.2% |
| CN(C)CCN1CCN(c2cc(-c3cccc(Cl)c3)nc3ccnn23)CC1 | -0.61% |
| O=S(=O)(c1ccc(Cl)cc1)N1CCCN(c2ccc(C(F)(F)F)cn2)CC1 | -6.85% |
| COCCCn1c(C(=O)NC2CCCCC2)cc2c(=O)n3cccc(C)c3nc21 | 2.49% |
| Cc1c(C(=O)OC(C)C)sc(NC(=O)c2cccnc2)c1C#N | 7.06% |
| Nc1cccnc1Sc1ccccc1 | -5.1% |
| Cc1c(OC(C)C(=O)N[C@@H](Cc2ccccc2)C(=O)O)ccc2c3c(c(=O)oc12)CCCC3 (some centres undefined) | 3.9% |
| Cc1ccc(NS(=O)(=O)c2ccc(N/N=C/c3ccccc3OCC(=O)O)c([N+](=O)[O-])c2)c(C)c1 | 37.4% (active) |
| COc1ccc(N2CCN(C(=O)CNC(=O)c3ccc(C(C)(C)C)cc3)CC2)cc1 | -1.98% |
| CCC/C=C(\CCC)C(NC(=O)Cc1ccccc1)c1ccc(C(=O)OC)cc1 (centres undefined) | 10.4% |
| C[C@@H]1CN([C@@H](C)CO)C(=O)c2cccc(NS(=O)(=O)c3ccc(F)cc3)c2O[C@H]1CN(C)C(=O)NC1CCCCC1 | 4.79% |
| COc1ccccc1N(CC(=O)Nc1ccc(C)cc1Cl)S(=O)(=O)c1cccs1 | -10.3% |
| O=C1/C(=C\c2ccc([N+](=O)[O-])cc2)CS(=O)(=O)C/C1=C/c1ccc([N+](=O)[O-])cc1 | 35.3% (active) |

| Structure (SMILES) | inhibition |
| --- | --- |
| O=C(NCc1ccccc1Cl)c1ccc2c(=O)n(CC3CCCO3)c(=S)[nH]c2c1 (centres undefined) | -3.54% |
| O=C(Cc1csc(Nc2nc(=S)[nH]c3ccccc23)n1)NCCCN1CCN(c2cccc(Cl)c2)CC1 | 43.9% (active) |
| CCC(NC(=O)c1cc(COc2ccc(F)c(F)c2)on1)c1ccncc1 (centres undefined) | 48.1% (active) |
| Cc1occc1C(=O)NC1CCCN(Cc2ccc(CC(C)C)cc2)C1 (centres undefined) | -6.31% |
| CC(=O)NS(=O)(=O)c1ccc(N/C(N)=N/c2nc(C)cc(C)n2)cc1 | 4.03% |
| CCOC(=O)C(C)n1nc(-c2ccccc2)c2ccccc2c1=O (centres undefined) | 4.56% |
| Cc1ccc(NC(=O)CCNC(=O)c2ccc([N+](=O)[O-])cc2)cc1S(=O)(=O)N1CCOCC1 | 0.847% |
| Cc1noc(C)c1NC(=O)Nc1ccc2c(c1)C(=O)N([C@H](C)CO)C[C@H](C)[C@@H](CN(C)C(=O)Nc1ccc(C(F)(F)F)cc1)O2 | 3.74% |
| CCCN(c1ccc(C(C)C)cc1)S(=O)(=O)c1c(C)[nH]c(=O)[nH]c1=O | 6.85% |
| CC1CCC2(CC1)NC(=O)N(CC(=O)c1cccn1C)C2=O (centres undefined) | -3.17% |
| CCc1nn(CCCC(=O)Nc2ccc(C)c(C)c2)c(=O)c2cc3occc3n12 | 5.14% |
| CCOc1ccc(CCN2C(=S)N([C@@H](CC(C)C)CN3CCC[C@@H]3CN3C(=S)NC[C@@H]3Cc3ccc(O)cc3)C[C@@H]2Cc2ccc(O)cc2)cc1 | 35% (active) |
| CNC(=O)c1ccsc1NC(=O)c1ccc(S(=O)(=O)N2CCc3ccccc32)cc1 | 11.7% |
| CCOc1ccc(NC(=O)c2ccc(NC(=O)COC(=O)c3ccc(NC(=O)CC#N)cc3)cc2)cc1 | 39.8% (active) |
| Oc1ccc(-c2cccc(-c3ccc(O)cc3)c2)cc1 | 0.612% |
| O=c1c([N+](=O)[O-])cccn1Cc1ccc(F)cc1Cl | -2.47% |
| COc1ccc(OC)c(C(=O)c2coc3ccc(OC)cc23)c1 | -4.74% |
| O=C(NCC(O)c1nc2ccccc2[nH]1)c1ccc(Br)cc1 (centres undefined) | -3.28% |
| COC(=O)c1ccc(COc2ccc(/C=C/C(=O)c3ccc(OC)c(CSCC(=O)O)c3)cc2OC)cc1 | 20.9% |
| Cc1cc(OCCCC(=O)Nc2cc(S(=O)(=O)N3CCOCC3)ccc2N2CCOCC2)ccc1Cl | -12.2% |
